From PubChem BioAssay (NCATS)
“And” between values parts separate entries of the source, which are not always exact repeats. Identical values can stand only once. Results filed as inconclusive are left out. The source made the active and inactive calls. Calls follow the shape of the dose curve; as a rule, active = well fitted curve in the direction sought with a large enough effect; inconclusive = small, poorly fitted or top-dose-only effect, or another doubt; inactive = no such curve, though single readings can be large; an effect the other way counts as inactive or inconclusive.

How the values were obtained:
[1] = Viability qHTS for spleen associated tyrosine kinase inhibitor (SYKi) naive MV4-11 cells (AID 1963823); also: nearly all actives have a fitted effect of over 40% in size
In short: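 Compounds were dispensed acoustically onto plates, MV4-11 cells (SYKi-naive) added at 500 per well, and plates incubated 72 hr at 37 C. CellTiter-Glo was added and luminescence measured after 10 min.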

[2] = Viability qHTS for spleen associated tyrosine kinase inhibitor (SYKi) drug resistant MV4-11 cells (AID 1963824); also: nearly all actives have a fitted effect of over 35% in size
In short: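 SYK inhibitor-resistant MV4-11 AML cells, 500 per well, added to predispensed compounds and incubated 72 hr at 37 C, 5% CO2. Viability measured by CellTiter-Glo luminescence after 10 min at room temperature.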

[3] = Quantitative highthroughput screen to assess conditional lethalithy of NOMO1 cells grown in Human Plasma-Like Medium with dialyzed fetal bovine serum (HPLM+ds) (AID 1963878); also: nearly all actives have a fitted effect of over 35% in size;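 as to Viability: 100% = DMSO wells and 0% = empty wells on each plate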
In short: (§1)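 Each medium arm—HPLM with 10% dialyzed FBS, or RPMI1640 with 5 mM glucose and 10% untreated or dialyzed FBS—was screened against an 11-point, 3-fold compound titration for 48 h at 37 °C, with CellTiter-Glo luminescence as endpoint.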

[4] = Cellular viability qHTS for adrenocortical cancer (ACC) cell line SW-13 (AID 1963989); conditions: SW-13 ACC cells viability, CellTiter-Glo, 48 h; activity (max response): active compounds read low; also: nearly all actives have a fitted effect of over 65% in size;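 as to activity (max response): cells grown in serum-free medium with ITS supplement; % is scaled to controls: 0 for no effect and ±100 for the full control effect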
In short: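 48 h treatment, SW-13 in ITS/DMEM serum-free; doses up to 46 uM; readout CellTiter-Glo luminescence; curve fit four-parameter logistic.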

[5] = Cellular viability qHTS for adrenocortical cancer (ACC) cell line NCI-H295R (AID 1963990); also: nearly all actives have a fitted effect of over 60% in size
In short: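 Compound titrations (up to 46 uM final) are applied to NCI-H295R cultures for 48 h at 37C. Viable cell number is estimated by CellTiter-Glo signal, normalised to DMSO and doxorubicin controls.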

[6] = Quantitative highthroughput screen to assess conditional lethalithy of P12 Ichikawa cells grown in Human Plasma-Like Medium with dialyzed fetal bovine serum (HPLM+ds) (AID 1963879); conditions: Potency: viability; also: nearly all actives have a fitted effect of over 35% in size; as to Viability: series mostly up to about 46 µM
In short: as §1

[7] = Quantitative highthroughput screen to assess conditional lethalithy of P12 Ichikawa cells grown in RPMI1640 with dialyzed fetal bovine serum (RPMI+ds) (AID 1963880); conditions: Potency: P12-Ichikawa viability; also: nearly all actives have a fitted effect of over 35% in size;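 as to Viability: 100% = DMSO wells and 0% = empty wells on each plate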
In short: as §1

[8] = Quantitative highthroughput screen to assess conditional lethalithy of P12 Ichikawa cells grown in RPMI1640 with untreated serum (RPMI+s) (AID 1963881); conditions: Potency: viability; also: nearly all actives have a fitted effect of over 35% in size;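 as to Viability: series mostly up to about 46 µM; 100% = DMSO wells and 0% = empty wells without cells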
In short: as §1

[9] = Quantitative highthroughput screen to assess conditional lethalithy of SEM cells grown in Human Plasma-Like Medium with dialyzed fetal bovine serum (HPLM+ds) (AID 1963882); also: nearly all actives have a fitted effect of over 35% in size; as to Viability: series mostly up to about 46 µM
In short: as §1

[10] = Quantitative highthroughput screen to assess conditional lethalithy of SEM cells grown in RPMI1640 with unreated serum (RPMI+s) (AID 1963883); also: nearly all actives have a fitted effect of over 35% in size;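 as to Viability: 100% = DMSO wells and 0% = empty wells without cells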
In short: as §1

[11] = Quantitative highthroughput screen to assess conditional lethalithy of SEM cells grown in RPMI1640 with dialyzed fetal bovine serum (RPMI+ds) (AID 1963884); also: nearly all actives have a fitted effect of over 35% in size;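 as to Viability: series mostly up to about 46 µM; 100% = DMSO control wells and 0% = empty wells without cells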
In short: as §1
Potency is read from the fitted curve at half-maximal effect.

OC(c1cc(C(F)(F)F)nc2c(C(F)(F)F)cccc12)C1CCCCN1 (centres undefined)
active: Potency [1] 18.6 µM | Potency [2] 9.34 µM | Potency [3] 23.5 µM | Potency [4] 22.4 µM | Potency [5] 25.1 µM

C[C@H](Cc1ccc(O)c(O)c1)[C@@H](C)Cc1ccc(O)c(O)c1
active: Potency [1] 1.46 µM | Potency [2] 1.86 µM and 1.03 µM | Potency [6] 20.9 µM | Potency [7] 16.6 µM | Potency [8] 18.7 µM

COc1ccc(C=Cc2cc(OC)c(OC)c(OC)c2)cc1NC(=O)[C@H](N)CO
active: Potency [1] 0.0332 µM | Potency [2] 0.0417 µM | Potency [6] 0.0296 µM | Potency [7] 0.0469 µM | Potency [8] 0.0166 µM | Potency [9] 0.0264 µM | Potency [10] 0.0209 µM | Potency [11] 0.0296 µM | Potency [4] 0.126 µM | Potency [5] 0.199 µM

CCn1c(=O)c2c(nc(C=Cc3ccc(OC)c(OC)c3)n2C)n(CC)c1=O
inactive: Potency [1] | Potency [2] | Potency [6] | Potency [7] | Potency [8] | Potency [9] | Potency [10] | Potency [11] | activity (max response) [4] 1.29% | Potency [5]

O=C(O)C1=CC(O)C(O)[C@H](O)C1 (some centres undefined)
inactive: Potency [1] | Potency [2] | Potency [3] | Potency [9] | Potency [11] | Potency [5]

Nc1cccc(-c2cc3c(Oc4cccc(O)c4)ncnc3[nH]2)c1
active: Potency [1] 1.66 µM | Potency [2] 2.91 µM and 3.32 µM | Potency [6] 16.6 µM | Potency [9] 16.6 µM | Potency [4] 3.16 µM | Potency [5] 8.91 µM

CN(C)CCCN1c2ccccc2CCc2ccc(Cl)cc21
inactive: Potency [6]
active: Potency [1] 16.6 µM | Potency [2] 10.6 µM and 14.8 µM | Potency [5] 25.1 µM

C[C@@]1(C(=O)Nc2ccc(F)nc2)CCCN1c1nc(Nc2cc(C3CC3)[nH]n2)c2cccn2n1
active: Potency [1] 1.46 µM | Potency [2] 1.84 µM | Potency [8] 2.96 µM | Potency [9] 4.18 µM | Potency [11] 3.32 µM | Potency [5] 0.199 µM

CNC(=O)c1ccccc1Nc1nc(Nc2ccc(N3CCOCC3)cc2OC)ncc1Cl
active: Potency [1] 184 nM and 132 nM | Potency [2] 326 nM and 296 nM | Potency [6] 8.33 µM | Potency [8] 6.62 µM | Potency [9] 2.09 µM | Potency [10] 1.87 µM | Potency [4] 5.62 µM | Potency [5] 0.631 µM

CC(C)(O)CNc1nc(Nc2ccnc(C(F)(F)F)c2)nc(-c2cccc(C(F)(F)F)n2)n1
active: Potency [1] 14.8 µM | Potency [2] 14.8 µM | Potency [7] 2.95 µM | Potency [8] 2.95 µM | Potency [11] 3.31 µM

O=C(Nc1cccc(C(F)(F)F)c1)Nc1cc(S(=O)(=O)NC2CC2)ccc1-c1ccsc1
active: Potency [1] 14.8 µM | Potency [2] 7.42 µM | Potency [4] 28.2 µM | Potency [5] 31.6 µM
inactive: Potency [6]

COc1ccc(CCN(C)CCCOc2ccc(S(=O)(=O)c3[nH]c4ccccc4c3C(C)C)cc2)cc1OC
active: Potency [1] 7.42 µM | Potency [2] 6.61 µM | Potency [4] 28.2 µM | Potency [5] 11.2 µM
inactive: Potency [6]

CCc1cccc(CC)c1NC(=O)N1Cc2[nH]nc(NC(=O)c3ccc(N4CCN(C)CC4)cc3)c2C1
active: Potency [1] 1.46 µM and 1.66 µM | Potency [2] 1.03 µM and 1.05 µM | Potency [6] 1.87 µM | Potency [9] 4.18 µM | Potency [10] 1.66 µM | Potency [11] 1.66 µM

Oc1ccc([C@@H]2Oc3ccc(O)cc3[C@@H]3CCC[C@@H]32)cc1
active: Potency [1] 5.8 µM | Potency [2] 4.61 µM | Potency [6] 13.2 µM | Potency [8] 11.8 µM | Potency [11] 10.5 µM | Potency [5] 7.08 µM

CN1CCc2c(c3ccccc3n2Cc2ccc(C(=O)NO)cc2)C1
active: Potency [1] 26.3 µM | Potency [2] 14.8 µM | Potency [8] 13.2 µM | Potency [9] 11.8 µM | Potency [5] 28.2 µM
inactive: Potency [7]

NC(=NCCCCCCN=C(N)N=C(N)Nc1ccc(Cl)cc1)N=C(N)Nc1ccc(Cl)cc1
active: Potency [1] 2.35 µM | Potency [2] 2.63 µM | Potency [8] 20.9 µM | Potency [4] 3.98 µM | Potency [5] 17.8 µM

COc1ccc(S(=O)(=O)Nc2cccnc2Nc2ccc(O)cc2)cc1
active: Potency [1] 0.934 µM | Potency [2] 0.833 µM | Potency [6] 3.32 µM | Potency [8] 3.32 µM | Potency [9] 2.35 µM | Potency [4] 3.16 µM
